The structures appear in SMILES notation. Where a name gives a salt, the structure may show the parent alone. ± gives the standard deviation of the averaged measurements.

The assay deals with Toxoplasma gondii RH (in HFF). The assay is described as follows: parasite growth relative to the screen mean (all compounds = 100%); higher = less inhibition of parasite growth. The conditions noted are these: 5 µM; 72 h; oxygen 21 %. The method in brief: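 Values give growth relative to the screen mean. The screen mean (all compounds) is set at 100%, and two screens were averaged. Compounds at 5 µM final were placed on confluent human foreskin fibroblasts, which were infected within 2 h with RH β-Gal–GFP Toxoplasma (MOI 1:5) and kept 72 h at 21% O2 before a CPRG β-Gal readout against in-plate standard curves.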
`COc1ccc([C@@H]2CNC(=O)C2)cc1OC1CCCC1` [(R)-(-)-Rolipram] gave a parasite growth of 106 ± 6%.

In the case of `Cl/C(=C\n1cncn1)c1ccc(Cl)cc1Cl` [Loreclezole hydrochloride], the parasite growth was 146 ± 12%.

Turning to `CC(C)Oc1cccc(-n2c(CCc3c[nH]c4ccc(Br)cc34)nc3ccccc3c2=O)c1`, the parasite growth stood at 55.84 ± 0.023%.

As to `CN(CCCN1c2ccccc2CCc2ccccc21)CC(=O)c1ccc(Cl)cc1` [Lofepramine], the parasite growth was determined as 185.3 ± 1.1%.

In the case of `O=C1c2ccccc2C(Cc2ccnc(F)c2)(Cc2ccnc(F)c2)c2ccccc21`, the parasite growth is 102 ± 14%.

In the case of `COC(=O)C(Cc1ccc(OCCn2c(=O)sc3cc(C(=O)c4ccccc4)ccc32)cc1)C(=O)OC`, the parasite growth was 120 ± 5.3%.

The molecule `O=C1C(Cl)=C(NCCN2CCOCC2)C(=O)c2ncccc21` registered a parasite growth of 25.7 ± 24%.

`OC[C@H]1O[C@@H](n2cnc3c(N[C@H]4CCC[C@@H]4O)ncnc32)[C@H](O)[C@@H]1O` came in with a parasite growth of 140 ± 10%.

In turn, `CCC(=O)O[C@]1(C(=O)SCF)[C@H](C)C[C@H]2[C@@H]3C[C@H](F)C4=CC(=O)C=C[C@]4(C)[C@@]3(F)[C@@H](O)C[C@@]21C` [Fluticasone propionate] yielded a parasite growth of 59.2 ± 34%.

The molecule `O=C(O)CCCc1ccccc1` [sodium 4-Phenylbutyrate] came in with a parasite growth of 64.6 ± 3.4%.

As for `CN(N=O)C(=O)N[C@@H](C=O)[C@@H](O)[C@H](O)[C@H](O)CO` [Streptozocin], the parasite growth stood at 137 ± 5.8%.

`O=C(O)COc1cccc(-c2ocnc2-c2nc(-c3ccccc3)c(-c3ccccc3)o2)c1` showed a parasite growth of 62.8 ± 28%.

The molecule `NC(=O)N1C(=O)/C(=C(\O)c2cccs2)c2cc(Cl)ccc21` [Tenidap] yielded a parasite growth of 134 ± 18%.

`NS(=O)(=O)Cc1noc2ccccc12` [Zonisamide]: the parasite growth stood at 131 ± 2.2%.

`COc1ccc2[nH]c(-c3ccccc3)c(CCNC(C)=O)c2c1` [2-Phenylmelatonin] gave a parasite growth of 149 ± 20%.

`C[C@H](NC(=O)/C(C#N)=C/c1ccc(O)c(O)c1)c1ccccc1` [Tyrphostin B44, (+) enantiomer]: the parasite growth came to 154 ± 41%.

`CN[C@H]1CC[C@@H](c2ccc(Cl)c(Cl)c2)c2ccccc21` [Sertraline hydrochloride]: the parasite growth amounted to 29.3 ± 4.4%.

The molecule `C[C@H](NC(=O)c1sccc1OCc1ccc(Cl)cc1)c1ccccc1` registered a parasite growth of 38.7 ± 22%.

`Cc1cc(NC(=O)Nc2ccc(N(C)C)cc2)c2cc(F)cc(F)c2n1` displayed a parasite growth of 159 ± 3.7%.

Turning to `CCOC(=O)c1ccc(OC(=O)CCCCCNC(=N)N)cc1` [Gabexate mesylate], the parasite growth is 144 ± 6.4%.

For the molecule `Clc1cccc(Cl)c1NC1=NCCN1` [Clonidine hydrochloride], the parasite growth turned out to be 153 ± 28%.

Take `CN(C)CCC1(c2ccc(Cl)cc2)Cc2ccccc2C(=O)O1` (racemic) [(±)-AC 7954 hydrochloride]: the parasite growth amounted to 98.7 ± 67%.

`Cc1ccccc1C(=O)c1ccc(Nc2ccc(Br)cc2N)cc1Cl` came in with a parasite growth of 172 ± 48%.

`O=C(O)c1cc(=O)c2ccccc2[nH]1` [Kynurenic acid] showed a parasite growth of 123 ± 18%.

For `CC(C)(Sc1ccc(CCN(CCCCC2CCCCC2)C(=O)NC2CCCCC2)cc1)C(=O)O`, the parasite growth amounted to 87.9 ± 17%.

For the origin of these results see the supplement of paper PMC4894684.
